MCF10A rereplic: DNA re-replication induction in MCF 10a cells | MCF 10A DNA re-replication, Hoechst nuclear intensity, 48 h | Potency, µM (top dose mostly 46.1 µM), for inactives: top-dose activity, positive = re-replication, actives largely listed as activators | 350,000 compounds, 2.9% hits | AID 624296; further: potency means the concentration at half of the fitted maximal effect; % of control where 0% means no effect; nearly all actives have a fitted effect of over 50% in size
DRD3 antagonist: antagonists of human D3 dopamine receptor; P35462; D3R cells, DiscoveRx beta-arrestin luminescence, antagonist mode; active compounds read low; max response, negative = inhibition, %; 360,000 compounds, 2.5% hits; AID 652054; in the data active means max response below about -50%; inconclusive means no clear call, values can overlap the other calls; further: on the % scale 0 is the no-effect control and ±100 the full control effect
Target sequence (P35462 whole entry, looked up): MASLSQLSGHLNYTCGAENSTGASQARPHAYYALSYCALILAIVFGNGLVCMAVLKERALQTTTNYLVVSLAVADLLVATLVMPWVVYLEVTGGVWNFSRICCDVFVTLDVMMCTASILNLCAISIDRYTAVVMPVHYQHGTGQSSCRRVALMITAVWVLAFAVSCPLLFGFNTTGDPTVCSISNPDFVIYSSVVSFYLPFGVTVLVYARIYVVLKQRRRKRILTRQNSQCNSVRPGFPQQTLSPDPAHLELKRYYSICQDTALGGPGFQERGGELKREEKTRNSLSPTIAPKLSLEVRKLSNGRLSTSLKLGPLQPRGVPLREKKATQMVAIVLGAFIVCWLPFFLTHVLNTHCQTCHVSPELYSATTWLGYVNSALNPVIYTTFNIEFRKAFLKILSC
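Cells plated overnight at 1500 cells/well, then exposed to library compounds with dopamine controls for 90 minutes at 37 degrees C. DiscoveRx reagent added for 30–60 minutes at room temperature; luminescence read, quantitative HTS format.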
KB-3-1 tox: kills parental KB-3-1 adenocarcinoma cells | KB-3-1 viability, CellTiter-Glo ATP luminescence, 72 h | Potency, µM (top dose mostly 46.1 µM), usual class: cytotoxic | 400,000 compounds, 1.4% hits | AID 1347075; further: potency means the concentration at half of the fitted maximal effect; on the % scale 0 is the no-effect control and ±100 the full control effect; nearly all actives have a fitted effect of over 60% in size
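Viability of parental KB-3-1 cells, measured by CellTiter-Glo luminescence, followed a 72 h incubation at 37 °C with pinned compounds in phenol-red-free DMEM containing 10% FBS.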
D3 ag: agonists of human D3 dopamine receptor | P35462 | AID 652048 | D3R DiscoveRx beta-arrestin cells, luminescence, 90 min | 410,000 compounds, 0.58% hits | max activation, %; in the data active means max activation above about 30%; further: 0% is about no effect
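Agonist-mode cell screen: cells plated at 1500/well and incubated overnight at 37 °C, then exposed to library compounds for 90 min at 37 °C. Detection reagent was added for 30–60 min at room temperature, and luminescence was read.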
KB-V1 cytotox: KB-V1 MDR subline cytotoxicity | AID 1347076 | 400,000 compounds, 3.4% hits | KB-V1 MDR cells viability, CellTiter-Glo, 72 h | Potency, µM (titrated, usually from 46.1 µM), hits mostly cytotoxic; further: potency means the concentration at half of the fitted maximal effect; on the % scale 0 is the no-effect control and ±100 the full control effect; nearly all actives have a fitted effect of over 60% in size
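Cells of the MDR subline KB-V1 are plated, dosed with compound at multiple concentrations, and incubated 72 h at 37 degrees C; CellTiter-Glo is then added and luminescence read after 10 min.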
SW480 rerep: induces DNA re-replication in SW480 colon adenocarcinoma cells. SW480 DNA re-replication, Hoechst DNA content imaging, 48 h. 340,000 compounds, 1.8% hits. Potency, µM (top dose mostly 46.1 µM), without a hit: at the top dose re-replication activation, hits mostly activators; further: potency means the concentration at half of the fitted maximal effect; % of control where 0% means no effect; nearly all actives have a fitted effect of over 55% in size
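Quantitative HTS format with DMSO vehicle controls; 48 hr drug incubation at 37 C, then 40 min Hoechst staining and scanning imager measurement at 405 nm excitation.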
* marks the source's active call; other numbers are inactive results; i = inactive; ? = inconclusive; . = no result given; [ ] = remark or other dose. Hits are enriched below; roughly 8.9% of the tested compounds scored in any of these assays. Unless noted, the call rests on the fitted dose curve; in most records, active means well fitted curve in the direction sought with a large enough effect; inconclusive means small, poorly fitted or top-dose-only effect, or another doubt; inactive means no such curve, though single readings can be large; an effect the other way counts as inactive or inconclusive.

SMILES	MCF10A rereplic	DRD3 antagonist	KB-3-1 tox	D3 ag	KB-V1 cytotox	SW480 rerep
CCOC(=O)c1cccc(NC(=O)CNS(=O)(=O)c2cccs2)c1	-1%	?	i	0	23µM*	-2%
COc1cccc(-n2nnc3c(=O)n(Cc4ccc(Cl)cc4)cnc32)c1	11%	16	i	2	15µM*	-7%
COc1ccccc1/C=C/c1ccc2ccccc2n1	.	.	i	.	i	.
O=S(=O)(Nc1ccc2nc(-c3ccc(F)cc3)oc2c1)c1ccccc1	.	.	i	0	i	.
CCn1cc(C(=O)NCc2ccccc2)c(=O)c2cc(S(=O)(=O)N3CCOCC3)ccc21	.	.	i	-2	i	.
CC(=O)c1ccc(N2CCN(C(=O)CCCCn3c(=O)[nH]c4ccsc4c3=O)CC2)cc1	.	.	i	7	i	.
O=C(CSc1nc2ccccc2nc1Cc1ccccc1)N1CCCc2ccccc21	.	.	.	-3	.	.
COc1ccc(CCNC(=O)c2ccc(CN3CCC(Cc4ccccc4)CC3)cc2)cc1OC	6%	?	i	-9	3.7µM*	-3%
CC(=O)Nc1ccc(NC(=O)COc2c(C)cc(Br)cc2C)cc1	-35%	-3	i	-1	i	-40%
Cc1cc(NC(=O)Nc2cccc([N+](=O)[O-])c2)no1	-6%	1	i	4	i	-153%[1.84 µM]
COC(=O)Cc1ccc(NC(=O)C(c2ccccc2)c2ccccc2)cc1	14%	16	i	1	8.2µM*	2%
O=[N+]([O-])c1nn(-c2ccc3c(c2)OCCO3)n(O)c1=NC1CCCC1	17%	-15	i	-8	i	5%
Cc1ccc(OCCNC(=O)CNC(=O)c2ccc(C)cc2)cc1	1%	10	i	-3	i	-2%
COc1cccc(C(=O)CC2(O)C(=O)N(Cc3ccccc3)c3ccccc32)c1 (configuration not stated)	.	.	.	1	.	.
O=C(NCCc1csc(-c2cccc(F)c2)n1)c1cccs1	.	.	i	-9	i	.
CCOC(=O)c1ccc2c(c1)N(Cc1cccc(C(F)(F)F)c1)C(=O)c1ccccc1S2(=O)=O	.	.	i	8	?	.
Cc1cc(C=CC#N)cc(C)c1Nc1nc(Nc2ccc3c(c2)OCO3)c2[nH]cnc2n1	.	.	18µM*	.	?	.
CCOC(=O)Cc1csc(NC(=O)CSc2nc(C)cc(C)n2)n1	10%	1	i	1	i	-1%
CCOc1ccc(S(=O)(=O)Nc2nc3ccccc3nc2Nc2ccc(OC)cc2)cc1	.	.	i	5	i	.
Cc1ccc(-c2csc(NC(=O)CN3C(=O)CCC3=O)n2)cc1	-18%	9	i	3	i	-1%
Cc1ccc(CC(=O)Nc2nncs2)cc1	-1%	1	i	-7	i	-17%
CCc1ccc(/C=N/NC(=O)c2cc(C3CC3)nc3ccccc23)s1	7.3µM*	?	5.2µM*	2	5.2µM*	18µM*
Cn1c(C(=O)NCCN2CCc3ccccc3C2)cc2c(=O)n(C)c3ccccc3c21	26%	-88*	i	-12	i	15%
COc1cccc(C(=O)Nc2cccc(C(=O)N3CCOCC3)c2)c1	-1%	5	i	-6	i	-5%
CCCN1CCC(NC(=O)CCc2nnc(-c3ccccc3)o2)CC1	-3%	-53*	i	-6	i	-15%
SMILES	MCF10A rereplic	DRD3 antagonist	KB-3-1 tox	D3 ag	KB-V1 cytotox	SW480 rerep
COc1ccc2c(c1)CC(C(=O)Nc1cc(Cl)ccc1C)CO2 (configuration not stated)	.	.	.	68*	.	.
O=C(NCC(=O)N1CC=C(c2ccccc2)CC1)c1ccc(OC(F)F)cc1	8.2µM*	20	?	6	13µM*	?
Cc1ccc(N2CCN(CC(O)COc3ccccc3)CC2)cc1 (configuration not stated)	9%	-54*	i	-17	?	-2%
CC(C)c1ccc(NC(=O)C2CCCCN2S(=O)(=O)c2ccccc2)cc1 (configuration not stated)	2%	-1	i	-2	?	-5%
O[C@@H]1CN(CC2CCCCC2)[C@@H](c2ccccc2)C[C@H]1n1cc(C2CC2)nn1	.	-10	21µM*	4	?	.
CC(C)CN(CC(C)C)C(=O)Cc1coc2ccc3ccccc3c12	?	13	?	2	23µM*	16%[9.22 µM]
O=C(CN1C(=O)/C(=C\c2ccccc2Cl)Sc2ccccc21)NCCCN1CCOCC1	18µM*	0	i	-16	i	18µM*
O=C(NCCc1csc2nc(-c3ccccc3F)nn12)C(=O)Nc1cc(F)ccc1F	.	.	i	6	i	.
Cc1ccc2nc(CO)[nH]c2c1	.	.	?	.	i	.
CC(C)c1ccc(-c2c(C#N)c(N)nc(SCC(=O)N3CCCCC3)c2C#N)cc1	7.3µM*	15	?	3	?	?
O=C(NCc1ccccc1)c1ccc(-c2ccc(F)cc2)o1	16%	14	i	8	18µM*	-9%
Cc1cc(/C=C2\C=Cc3ccccc32)cc(C)c1N	.	.	i	.	i	.
O=C(NC(=S)N1CCN(C(c2ccccc2)c2ccccc2)CC1)c1ccc(S(=O)(=O)N2CCOCC2)cc1	12%	-14	i	1	21µM*	2%
Cc1nc2ccccc2cc1OCc1ccccc1	11%	8	?	5	?	1%
O=C(Nc1cc2c(cc1C(=O)c1ccccc1Cl)OCCO2)c1ccccc1	.	.	.	7	.	.
COc1ccc(NC(=O)COC(=O)C(NC(=O)c2ccc(C)cc2)C(C)C)cn1 (configuration not stated)	-8%	-18	i	10	15µM*	-6%
O=C(Cc1cccc2ccccc12)Nc1ccc(OC(F)F)c(Cl)c1	9%	12	?	4	21µM*	0%
Cc1ncoc1C(=O)NC1CCCc2c1cnn2-c1cc(F)cc(F)c1 (configuration not stated)	.	13	i	7	?	.
COc1ccc(OC(=O)c2nc(SCc3ccccc3F)ncc2Cl)cc1	.	.	.	-5	.	.
COc1ccc(NC(=O)C(C(C)C)N2Cc3ccccc3C2=O)cc1 (configuration not stated)	.	.	i	8	?	.
CCCn1c(=O)sc2cc(NC(=O)COc3ccc(Cl)cc3)ccc21	.	.	i	3	i	.

Source: PubChem BioAssay
